According to PubChem BioAssay (Tox21):
Values without a mark were called inactive. Inconclusive results are not listed. A call without a number means that no potency is given here. Active and inactive are the calls of the source. Unless noted, calls come from the whole dose curve.

Molecular target: KiSS-1 receptor (Homo sapiens) (UniProt Q969F8)
Assay: Human kisspeptin (KISS1R) small molecule agonists, calcium flux assay in KISS1R-HEK293 cells (AID 1920064; active = well fitted activation curve with a large enough effect in the repeat runs)
Conditions: KISS1R-HEK293, calcium flux fluorescence, agonist; series mostly up to 76.8 µM; activation: at the top concentration
In short: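 Kinetic calcium assay, 1 s sampling over 3 min at Ex/Em 480/540, in HEK293 cells engineered with human KISS1R; compounds delivered in DMSO after 1 h dye loading.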

Chain of KiSS-1 receptor (Homo sapiens) (Q969F8 whole entry, looked up): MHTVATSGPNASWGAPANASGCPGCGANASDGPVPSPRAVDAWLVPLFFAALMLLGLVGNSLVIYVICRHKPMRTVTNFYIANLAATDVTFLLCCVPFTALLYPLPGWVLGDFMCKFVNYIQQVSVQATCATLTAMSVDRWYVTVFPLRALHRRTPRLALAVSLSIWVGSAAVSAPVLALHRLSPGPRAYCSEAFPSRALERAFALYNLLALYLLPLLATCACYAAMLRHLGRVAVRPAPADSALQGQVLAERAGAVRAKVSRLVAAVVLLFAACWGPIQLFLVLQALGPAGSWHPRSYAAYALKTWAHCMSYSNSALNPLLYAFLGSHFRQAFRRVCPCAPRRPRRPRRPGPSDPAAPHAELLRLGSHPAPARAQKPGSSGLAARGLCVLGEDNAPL

SMILES	activation	Potency
CC(C)[N+](C)(CCC(C(N)=O)(c1ccccc1)c1ccccc1)C(C)C	1.32% [at 35.3 µM]	
O=C(Cl)CCl	-3.77%	
COC(=O)c1ccccc1N		inactive
CN(C)NC(=O)CCC(=O)O		inactive
CN(C)C(=O)C(c1ccccc1)c1ccccc1		inactive
ClCc1ccccn1		inactive
CCCOC(=O)c1ccccc1C(=O)OCCC		inactive
Cc1ccc(N)c(N)c1		inactive
N#CC1(N=NC2(C#N)CCCCC2)CCCCC1	11.3%	
C=C(C)C(=O)OCC(CC)CCCC (centres undefined)		inactive
O=C(CCN1CC1)OCC(CO)(COC(=O)CCN1CC1)COC(=O)CCN1CC1	1.77%	
CCCCOC(=O)c1ccccc1C(=O)OCCCC		inactive
CC(O)CN(CC(C)O)CC(C)O (centres undefined)		inactive
CN(N=O)C(N)=O	0.751%	
CCOC(=O)c1cncn1C(C)c1ccccc1 (centres undefined)	8.4% [at 35.3 µM]	
CCN(CC)c1ccccc1		inactive
CCOc1nc(F)cc2nc(S(=O)(=O)Nc3c(Cl)cccc3Cl)nn12	-3.52%	
O=[N+]([O-])c1ccccc1O		inactive
Nc1ccc(N=Nc2ccc(-c3ccc(N=Nc4c(S(=O)(=O)O)cc5cc(S(=O)(=O)O)c(N=Nc6ccccc6)c(O)c5c4N)cc3)cc2)c(N)c1	-3.6% [at 35.3 µM]	

SMILES	activation	Potency
c1ccc(P(c2ccccc2)c2ccccc2)cc1		inactive
CCCCCBr	3%	
c1ccc2c(c1)sc1ccccc12		inactive
COc1ccc2c3c1O[C@H]1[C@H](O)CC[C@H]4[C@@H](C2)N(C)CC[C@@]341	0.869%	
CN(C)CCc1c[nH]c2cccc(OP(=O)(O)O)c12	-1.54%	
CC(Cl)C(=O)O (centres undefined)	9.68%	
Clc1ccc(Cl)cc1		inactive
FC(F)(F)c1ccc(Cl)cc1		inactive
CCCCCCCCCBr	2.93%	
COC(=O)NS(=O)(=O)c1ccc(N)cc1		inactive
CC(O)CN1CCN(CC(=O)[O-])CCN(CC(=O)[O-])CCN(CC(=O)[O-])CC1.[Gd+3] (centres undefined)	-0.452% [at 35.3 µM]	
Nc1cnn(-c2ccccc2)c(=O)c1Cl	-0.647%	
Cl[C@H]1OCCO[C@@H]1Cl		inactive
O=[N+]([O-])c1cc(Cl)ccc1Cl	2.35%	
c1nc[nH]n1		inactive
COC[C@H](C)N(C(=O)CCl)c1c(C)csc1C	4.83%	
CCC(=O)Nc1ccc(Cl)c(Cl)c1		inactive
C=C(C)C(=O)OCC1CO1 (centres undefined)		inactive
O=C(NC(=O)c1c(F)cccc1F)Nc1cc(Cl)c(OC(F)(F)C(F)C(F)(F)F)cc1Cl (centres undefined)	2.72%	

Tested on: not listed separately
Assay: G protein-coupled receptor (GPCR) small molecule agonists, calcium flux assay: HEK293 wild type cell line counter screen (AID 1920065)
Conditions: HEK293 WT calcium flux, fluorescence, agonist mode; series mostly up to 57.6 µM; activation: at the top concentration
In short: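 Calcium-sensitive dye, loaded 1 h at 37 C into cells cultured 18 h, reports compound-evoked calcium release as fluorescence (Ex/Em 480/540), measured over 3 min. Agonist mode; 15-point titrations, triplicate.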

SMILES	activation	Potency
CC(C)[N+](C)(CCC(C(N)=O)(c1ccccc1)c1ccccc1)C(C)C	0.917% [at 26.5 µM]	
O=C(Cl)CCl	-0.0476%	
COC(=O)c1ccccc1N		inactive
CN(C)NC(=O)CCC(=O)O		inactive
CN(C)C(=O)C(c1ccccc1)c1ccccc1		inactive
ClCc1ccccn1		inactive
CCCOC(=O)c1ccccc1C(=O)OCCC		inactive
Cc1ccc(N)c(N)c1		inactive
N#CC1(N=NC2(C#N)CCCCC2)CCCCC1	1.13%	
C=C(C)C(=O)OCC(CC)CCCC (centres undefined)		inactive
O=C(CCN1CC1)OCC(CO)(COC(=O)CCN1CC1)COC(=O)CCN1CC1	0.213%	
CCCCOC(=O)c1ccccc1C(=O)OCCCC		inactive
CC(O)CN(CC(C)O)CC(C)O (centres undefined)		inactive
CN(N=O)C(N)=O	0.0737%	
CCOC(=O)c1cncn1C(C)c1ccccc1 (centres undefined)	-0.405% [at 26.5 µM]	
CCN(CC)c1ccccc1		inactive
CCOc1nc(F)cc2nc(S(=O)(=O)Nc3c(Cl)cccc3Cl)nn12	0.489%	
O=[N+]([O-])c1ccccc1O		inactive
Nc1ccc(N=Nc2ccc(-c3ccc(N=Nc4c(S(=O)(=O)O)cc5cc(S(=O)(=O)O)c(N=Nc6ccccc6)c(O)c5c4N)cc3)cc2)c(N)c1	-1.82% [at 26.5 µM]	

SMILES	activation	Potency
c1ccc(P(c2ccccc2)c2ccccc2)cc1		inactive
CCCCCBr	-0.53%	
c1ccc2c(c1)sc1ccccc12		inactive
COc1ccc2c3c1O[C@H]1[C@H](O)CC[C@H]4[C@@H](C2)N(C)CC[C@@]341	-0.0574%	
CN(C)CCc1c[nH]c2cccc(OP(=O)(O)O)c12	0.0101%	
CC(Cl)C(=O)O (centres undefined)	0.702%	
Clc1ccc(Cl)cc1		inactive
FC(F)(F)c1ccc(Cl)cc1		inactive
CCCCCCCCCBr	0.0255%	
COC(=O)NS(=O)(=O)c1ccc(N)cc1		inactive
CC(O)CN1CCN(CC(=O)[O-])CCN(CC(=O)[O-])CCN(CC(=O)[O-])CC1.[Gd+3] (centres undefined)	-0.367% [at 26.5 µM]	
Nc1cnn(-c2ccccc2)c(=O)c1Cl	-1.18%	
Cl[C@H]1OCCO[C@@H]1Cl		inactive
O=[N+]([O-])c1cc(Cl)ccc1Cl	-0.233%	
c1nc[nH]n1		inactive
COC[C@H](C)N(C(=O)CCl)c1c(C)csc1C	-0.929%	
CCC(=O)Nc1ccc(Cl)c(Cl)c1		inactive
C=C(C)C(=O)OCC1CO1 (centres undefined)		inactive
O=C(NC(=O)c1c(F)cccc1F)Nc1cc(Cl)c(OC(F)(F)C(F)C(F)(F)F)cc1Cl (centres undefined)		inactive

Tested on: not listed separately
Assay: p53 small molecule agonists, cell-based qHTS assay with human liver microsomes (AID 1963577);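 note: p53 response element beta-lactamase reporter cells with liver microsomes plus NADPH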
Conditions: HCT-116 p53RE-bla with human liver microsomes, ratio, 16 h; series mostly up to 66 µM; activation: at the top concentration
In short: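 In this qHTS, p53 response-element beta-lactamase cells receive test compound together with a microsome/NADPH activating system (0.5 mg/mL final each) and are incubated 16 h at 37 C before LiveBLAzer fluorescence detection.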

SMILES	activation	Potency
CC(C)[N+](C)(CCC(C(N)=O)(c1ccccc1)c1ccccc1)C(C)C	-1.14% [at 30.3 µM]	
O=C(Cl)CCl	1.78%	
COC(=O)c1ccccc1N		inactive
CN(C)NC(=O)CCC(=O)O		inactive
CN(C)C(=O)C(c1ccccc1)c1ccccc1		inactive
ClCc1ccccn1		inactive
CCCOC(=O)c1ccccc1C(=O)OCCC		inactive
Cc1ccc(N)c(N)c1		inactive
N#CC1(N=NC2(C#N)CCCCC2)CCCCC1	-0.515%	
C=C(C)C(=O)OCC(CC)CCCC (centres undefined)		inactive
O=C(CCN1CC1)OCC(CO)(COC(=O)CCN1CC1)COC(=O)CCN1CC1	1.75%	
CCCCOC(=O)c1ccccc1C(=O)OCCCC	3.97%	
CC(O)CN(CC(C)O)CC(C)O (centres undefined)		inactive
CN(N=O)C(N)=O	-11.1%	
CCOC(=O)c1cncn1C(C)c1ccccc1 (centres undefined)	-3.41% [at 30.3 µM]	
CCN(CC)c1ccccc1		inactive
CCOc1nc(F)cc2nc(S(=O)(=O)Nc3c(Cl)cccc3Cl)nn12	-19.1%	
O=[N+]([O-])c1ccccc1O		inactive
Nc1ccc(N=Nc2ccc(-c3ccc(N=Nc4c(S(=O)(=O)O)cc5cc(S(=O)(=O)O)c(N=Nc6ccccc6)c(O)c5c4N)cc3)cc2)c(N)c1	-0.083% [at 30.3 µM]	

SMILES	activation	Potency
c1ccc(P(c2ccccc2)c2ccccc2)cc1		inactive
CCCCCBr	0.715%	
c1ccc2c(c1)sc1ccccc12		inactive
COc1ccc2c3c1O[C@H]1[C@H](O)CC[C@H]4[C@@H](C2)N(C)CC[C@@]341	0.91%	
CN(C)CCc1c[nH]c2cccc(OP(=O)(O)O)c12	-1.72%	
CC(Cl)C(=O)O (centres undefined)	2.3%	
Clc1ccc(Cl)cc1		inactive
FC(F)(F)c1ccc(Cl)cc1		inactive
CCCCCCCCCBr	2.79%	
COC(=O)NS(=O)(=O)c1ccc(N)cc1		inactive
CC(O)CN1CCN(CC(=O)[O-])CCN(CC(=O)[O-])CCN(CC(=O)[O-])CC1.[Gd+3] (centres undefined)	1.35% [at 30.3 µM]	
Nc1cnn(-c2ccccc2)c(=O)c1Cl	-8.09%	
Cl[C@H]1OCCO[C@@H]1Cl		inactive
O=[N+]([O-])c1cc(Cl)ccc1Cl	-0.577%	
c1nc[nH]n1		inactive
COC[C@H](C)N(C(=O)CCl)c1c(C)csc1C	2.83%	
CCC(=O)Nc1ccc(Cl)c(Cl)c1		inactive
C=C(C)C(=O)OCC1CO1 (centres undefined)		inactive
O=C(NC(=O)c1c(F)cccc1F)Nc1cc(Cl)c(OC(F)(F)C(F)C(F)(F)F)cc1Cl (centres undefined)		inactive
